PubChem BioAssay (NCI)
This is part of a sample that, as a whole, favours compounds with a hit. Of some 83,000 tested, about 20% had one in any assay.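 Step 1: grow cells in 96-well plates. Step 2: add test compound at a single concentration. Step 3: incubate 48 h. Step 4: record percent growth.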 Active and inactive are the calls of the source. How the source made its calls: active means growth percent below 10; inactive means the rest.

Each molecule was assayed on SR leukemia (assay: NCI-60 one-dose screen, 48 h (100 = growth as untreated, 0 = no growth, -100 = all killed)). Settings: 10 µM unless noted.
With `O=C1/C(=C\c2ccc[nH]2)c2ccccc2N1c1ccccc1` the growth was 139% (inactive).
`CC[C@@H](C)[C@H](NC(=O)Cn1cc(CNC(=O)[C@@H](NC(=O)OCc2ccccc2)C(C)C)nn1)C(=O)O` was tested, and the growth was 101% (inactive).
For `CN1C(=O)N(C)C2C1NN=c1s/c(=C\c3ccc([N+](=O)[O-])cc3)c(=O)n12` (stereo not drawn), the growth was 22% (inactive).
`CNCCNc1nc2ccccc2c2c(=O)c3cccc(C)c3sc12` was tested, and the growth was -29.9% (active).
With `CCCCN1CCN(c2ccc3nc(-c4ccc5nc(-c6ccc(C(F)(F)F)cc6)[nH]c5c4)[nH]c3c2)CC1` the growth was -46.8% (active).
In the case of `CC[C@H](C)[C@@H](C(=O)OC)n1cc(CNC(=O)[C@@H](Cc2ccccc2)NC(=O)OCc2ccccc2)nn1`, the growth was 103% (inactive).
With `COc1ccc(C2=C(c3cccc(OC)c3)C(=O)c3ccc(C)nc3C2=O)cc1` the growth was 28.5% (inactive).
For `CC(C)C[C@H](C(=O)N[C@@H](C)C(N)=O)N1CC=CCN(O)S1(=O)=O`, the growth was 95.3% [5 µM] (inactive).
In the case of `CN1C(=O)N(C)C2Nn3c(s/c(=C\c4ccc(Cl)cc4Cl)c3=O)=NC21` (stereo not drawn), the growth was 35.9% (inactive).
With `COc1ccc(/C=c2\sc3n(c2=O)NC2C(N=3)N(C)C(=O)N2C)cc1` (stereo not drawn) the growth was 86.8% (inactive).
`COC(=O)c1c2c(c(C)[n+]([O-])c1C)C(=O)C=C(NCc1ccccc1)C2=O` was tested, and the growth was 4.44% (active).
In the case of `N#C/C(=C\c1c(-c2ccccc2)[nH]c2ccccc12)S(=O)(=O)c1ccccc1`, the growth was 17.9% (inactive).
For `CCN1C(=O)N(CC)C2C1NN=c1s/c(=C3\C(=O)N(CC(C)(C)C)c4ccccc43)c(=O)n12` (stereo not drawn), the growth was 6.48% (active).
